Only some compounds are listed: those with a hit (about 6.7% of all), similar ones and a draw of the others.
T cruzi growth-1: T. cruzi intracellular proliferation inhibitors, primary screen, cell-based, beta-gal Tulahuen parasites, NIH3T3 host, luminescence; T. cruzi beta-gal in NIH3T3, GalScreen luminescence, 90 h; 5.9% of 77,000 active; inhibition, % at 8.34 µM;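 active = mean inhibition above about 93%, with at least 55% of replicates each passing it, limit read from the data, passing the limit was not always enough; inconclusive = only one of those two conditions holds; inactive = neither condition holds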
Pf Dd2 inh: P. falciparum Dd2 growth inhibitors, primary screen, SYBR Green fluorescence, single dose replicates. 2.3% of 94,000 active. 72 h; hits give low values. activity change, % at 10 µM. AID 1159554, 2015; in the data active = activity change below about -80%; inconclusive = no clear call, values can overlap the other calls
C diff growth: C. difficile growth inhibitors, primary screen, HTS; Clostridium difficile clinical isolate growth, OD600, 24 h; hits give low values; growth activity, negative = inhibition, % at 16 µg/mL (by protocol); 0.25% of 86,000 active; AID 1259249, 2017;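 active = mean growth activity at or below -80% and every replicate also at or below -80%; inconclusive = mean at or below -80% but some replicate above -80%; inactive = mean growth activity above -80%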
T cruzi growth-2: T. cruzi intracellular proliferation inhibitors, confirmation, cell-based, NIH3T3 host, beta-gal parasite, luminescence, cherry-pick. AID 651739, 2012. 72% of 5,600 active. inhibition, % at 8.35 µM. shares compounds with T cruzi growth-1. T. cruzi beta-gal in NIH3T3, GalScreen luminescence, 90 h;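 active = mean replicate inhibition above about 95% and at least 55% of replicates individually reaching it, limit read from the data; inconclusive = only one of the two criteria is met; inactive = neither criterion is met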
T cruzi growth-3: inhibitors of intracellular T. cruzi replication, confirmation, NIH3T3 host cells, beta-gal parasites, cherry-pick, set 2. shares compounds with T cruzi growth-1. T. cruzi beta-gal in NIH3T3, GalScreen luminescence, 90 h. inhibition, % at 2.09 µM. 21% of 5,600 active;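 active = mean inhibition above about 95%, with at least 55% of replicates also reaching it, limit read from the data; inconclusive = meets just one of the two conditions; inactive = meets neither condition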
NIH3T3 tox: cytotoxicity in mouse NIH/3T3 fibroblasts, confirmation, cytotoxicity control for T. cruzi proliferation inhibitor project, cell-based, cherry-pick, single point; cytotoxicity (signal decrease), % at 8.35 µM; 14% of 5,600 active; NIH/3T3 viability, CellTiter-Glo ATP luminescence, 90 h; shares compounds with T cruzi growth-1;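 active = mean signal decrease across replicates above about 35% based on untreated-well scatter, with enough replicates individually passing, limit read from the data; inconclusive = no rule stated though some were filed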
3T3 cytotox 2: NIH/3T3 fibroblast cytotoxicity, confirmation, cytotoxicity control, cell-based, cherry-pick, single point, set 2 | shares compounds with T cruzi growth-1 | NIH/3T3 viability, CellTiter-Glo ATP luminescence, 90 h | inhibition, % at 24.9 µM | 56% of 5,600 active | AID 651744, 2012;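 active = mean loss of cell viability signal at or above a set limit, and enough replicates individually reaching it; inconclusive = meets only the mean limit or only the replicate share; inactive = meets neither condition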
A number is an active result; . = inactive; ? = inconclusive; / = not tested or not shown.

SMILES | T cruzi growth-1 | Pf Dd2 inh | C diff growth | T cruzi growth-2 | T cruzi growth-3 | NIH3T3 tox | 3T3 cytotox 2
COC(=O)[C@H]1[C@H](CO)[C@H]2Cn3c(ccc(-c4cncnc4)c3=O)[C@H]2N1C(=O)C1CCC1 | . | . | . | / | / | / | /
CCCNC(=O)N1[C@@H](C#N)[C@@H](c2ccc(C#Cc3cccc(F)c3)cc2)[C@@H]1CO | 99.9 | . | . | 102.6 | . | . | 49.5
Cn1cnc(CCNC(=O)C[C@H]2CC[C@@H]3[C@H](COC[C@H](O)CN3C(=O)Nc3ccc(C(F)(F)F)cc3)O2)c1 | ? | . | . | . | . | . | .
CO[C@H]1O[C@H](CO)[C@@H](OC(=O)Nc2cccc(F)c2)[C@H](OC(=O)Nc2ccccc2)[C@H]1OC(=O)Nc1ccccc1 | / | / | . | / | / | / | /
COc1cccc(-c2cnc3c(c2)C(=O)N([C@@H](C)CO)C[C@H](C)[C@H](CN(C)C(=O)CN(C)C)O3)c1 | . | . | . | / | / | / | /
O=C(C1CCCCC1)N1C[C@@H]2[C@H](c3ccccc31)[C@@H](CO)N2Cc1ccccc1Cl | . | . | . | / | / | / | /
C[C@@H]1CCCCO[C@H](CN(C)Cc2ccc(Cl)c(Cl)c2)[C@H](C)CN([C@@H](C)CO)C(=O)c2cc(NC(=O)Nc3ccc(F)cc3)ccc2O1 | 106 | -85 | / | 99 | 110 | . | ?
O=C(NCc1ccc(F)cc1)[C@H]1N[C@H]2c3ccc(-c4ccccc4)c(=O)n3C[C@H]2[C@@H]1CO | . | / | . | / | / | / | /
COc1cccc(C#Cc2cnc3c(c2)C(=O)N([C@@H](C)CO)C[C@@H](C)[C@H](CN(C)C(=O)C2CCC2)O3)c1 | . | . | . | / | / | / | /
C[C@@H]1CN([C@@H](C)CO)C(=O)c2cc(C#CC3CCCCC3)cnc2O[C@@H]1CN(C)S(=O)(=O)c1ccccc1 | 111.0 | . | . | 108.3 | . | . | 94.1
C[C@@H]1CN([C@@H](C)CO)C(=O)Cc2cc(NS(=O)(=O)c3ccccc3)ccc2O[C@H]1CN(C)S(=O)(=O)c1ccccc1 | . | . | . | / | / | / | /
O=C(C[C@@H]1C[C@@H]2c3cc(NC(=O)Nc4ccccc4F)ccc3O[C@@H]2[C@H](CO)O1)NC1CCCCC1 | . | . | . | / | / | / | /
CC(C)NC(=O)N1CCCCN2[C@H](CO)[C@H](c3ccc(C#C[C@@H](C)O)cc3)[C@@H]2C1 | . | . | . | / | / | / | /
C[C@@H]1CN([C@@H](C)CO)C(=O)c2cc(/C=C/c3ccccc3)cnc2O[C@H]1CN(C)Cc1ccccc1 | 133 | . | . | 107 | 109 | . | 104
Cc1cccc(-c2ccc([C@H]3[C@@H](CO)N4CCCCN(C(=O)NC(C)C)C[C@@H]34)cc2)c1 | . | . | . | / | / | / | /
C[C@@H]1CN([C@@H](C)CO)S(=O)(=O)c2ccc(/C=C/c3ccccc3)cc2O[C@H]1CN(C)C(=O)NC1CCCCC1 | / | . | . | / | / | / | /
CCCNC(=O)N(C)C[C@@H]1Oc2cc(-c3ccncc3)ccc2S(=O)(=O)N([C@@H](C)CO)C[C@@H]1C | . | . | . | / | / | / | /
CC(C)NC(=O)N(C)C[C@@H]1Oc2cc(-c3ccncc3)ccc2S(=O)(=O)N([C@@H](C)CO)C[C@H]1C | 110.9 | . | . | . | . | . | .
C[C@@H]1CN([C@H](C)CO)S(=O)(=O)c2ccc(C#Cc3ccccc3)cc2O[C@H]1CN(C)C(=O)Nc1ccccc1 | 122 | . | . | 109 | . | 37 | 50
COc1cccc(-c2ccc([C@H]3[C@@H](CO)N4CCCCN(C(=O)NC(C)C)C[C@H]34)cc2)c1 | 117 | . | . | 108 | . | . | 61
CN1C(=O)c2cc(NS(=O)(=O)c3cccc(F)c3)ccc2OC[C@H]2O[C@H](CC(=O)O)CC[C@@H]21 | . | . | . | / | / | / | /

From PubChem
